Data: ChEMBL document CHEMBL1157539, “Thousands of chemical starting points for antimalarial lead identification” (Nature, 2010)

tested on: HepG2; experiment: GSK_TCMDC: Percent inhibition of human HepG2 cell line. Test compounds present at 10uM.; assay type: functional

Compound	Inhibition [%]
CC(C)CNCc1cccc(-c2cccc(CN(CCCN3CCN(C)CC3)C(=O)/C=C/c3ccccc3)c2)c1.O=C(O)C(F)(F)F	44
COc1cccc(C=NN=c2cc(C)[nH]c3ccccc23)c1	16
NC1CCN(CCNCc2cccc(-c3ccc(-c4nc5cc(C(F)(F)F)ccc5[nH]4)cc3)c2)C1.O=C(O)C(F)(F)F (stereo not given)	19
CC(Cc1ccc(NC(=O)c2ccc(CNCc3ccccc3)cc2)cc1)N(CCc1cccc(Cl)c1)C(=O)OC(C)(C)C (stereo not given)	16
COc1ccc(CNC(=O)c2cnc3c(O)cccc3c2Nc2cccc(NC(=O)c3ccc(F)cc3)c2)cc1.O=C(O)C(F)(F)F	50
